mcGAS MS inh – inhibitors of Mus musculus cyclic GMP-AMP synthase, initial high-throughput assay, cell-free, RapidFire MS. recombinant mouse cGAS, cGAMP by RapidFire MS. inhibition, % at 12.5 µM. actives 0.18% (n = 130,000). AID 1259397, 2018;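 active = inhibition of cGAS enzyme activity at or above 60%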;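 also: enzyme stimulated by 45 bp dsDNA with ATP and GTP substrates; cGAMP share of summed cGAMP plus half ATP and half GTP signals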
* marks the source's active call; other numbers are inactive results. The full list was thinned out, with hits kept by preference.

`CCCc1cc(C(=O)N[C@H]2C[C@H]3CN(C)CCN3C2)ccn1` gave mcGAS MS inh -17.
For CN(Cc1ccccc1)C1CCCN(C(=O)Cc2ccsc2)C1 (centres undefined) the results were mcGAS MS inh -9.
Cc1ncc2c(c1-c1noc(-c3cccn3C)n1)CCNC2 was read as mcGAS MS inh 1.
For CCCNc1nc(SC)nc2c1cnn2CCN the results were mcGAS MS inh -7.
Cc1ccc2c(CC(CC(C)C)[N+](=O)[O-])c[nH]c2c1 (centres undefined) was read as mcGAS MS inh -14.
`CC(C)(C)C(=O)NC1CCSC1=O` (centres undefined) gave mcGAS MS inh 76*.
Screening Cc1ccnc(CC(C)N(C)Cc2cccc(Oc3ncccn3)c2)c1 (centres undefined) returned mcGAS MS inh -5.
Screening NC(=S)N/N=C\c1coc2ccccc2c1=O returned mcGAS MS inh 95*.
Oc1c(Cl)c(Cl)c(Cl)c(Cl)c1Cl was read as mcGAS MS inh 98*.
For CCOC(=O)CNC(=O)CN1CC1C(=O)OCC (centres undefined) the results were mcGAS MS inh -5.
`Cc1cc(CC(C)NCC(=O)Nc2c(C)cccc2C(C)C)n[nH]1` (centres undefined) gave mcGAS MS inh -17.
`O=C(c1cccnc1)C1CCCN(Cc2nc(-c3ccccn3)no2)C1` (centres undefined) gave mcGAS MS inh -2.
CC(=O)c1ccc(NC(=O)c2cccn(Cc3ccccc3F)c2=O)cc1 was read as mcGAS MS inh -9.
Screening O=C1CCCN1CC(=O)N1CCC2(CCCNC2)C1 (centres undefined) returned mcGAS MS inh -25.
COC(=O)C1(O)c2ccccc2C2(C)C(C)=C(C)C21C (centres undefined) was read as mcGAS MS inh -18.

High-throughput results as filed in PubChem.
